Experimental data from the supplement of paper PMC8371130.
Structures can show the parent of a compound that is named as a salt.

Tested on: HL-1
Test: relative cell viability (CellTiter-Glo) vs DMSO control (% of DMSO control); higher = more viable cells
Method in brief: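 HL-1 mouse atrial cardiomyocytes were seeded into 384-well plates at 1000 cells per well along with compounds at 40, 200, 1000 or 5000 nM in 0.01% DMSO. After one day, the cells were moved to a hypoxic workstation (1% O2) for 48 h and then reoxygenated for 24 h in a normal incubator, while others remained in normoxia for the same period. Cell viability was measured by CellTiter-Glo luminescence and normalised to vehicle-treated control cells.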

[1] = oxygen condition: hypoxia 48 h (1% O2) + reoxygenation 24 h, 40 nM
[2] = oxygen condition: hypoxia 48 h (1% O2) + reoxygenation 24 h, 200 nM
[3] = oxygen condition: hypoxia 48 h (1% O2) + reoxygenation 24 h, 1000 nM
[4] = oxygen condition: hypoxia 48 h (1% O2) + reoxygenation 24 h, 5000 nM
[5] = oxygen condition: normoxia 72 h, 40 nM
[6] = oxygen condition: normoxia 72 h, 200 nM
[7] = oxygen condition: normoxia 72 h, 1000 nM
[8] = oxygen condition: normoxia 72 h, 5000 nM

Structure (SMILES)	relative cell viability [1]	relative cell viability [2]	relative cell viability [3]	relative cell viability [4]	relative cell viability [5]	relative cell viability [6]	relative cell viability [7]	relative cell viability [8]
Cc1cc(C)nc(NS(=O)(=O)c2ccc(N)cc2)n1 [Sulfamethazine]	102	104	104	112	94.6	104	105	119
CC(C)C(=O)Nc1ccc([N+](=O)[O-])c(C(F)(F)F)c1 [Flutamide]	108	102	101	38.7	98.3	101	105	37
CNC1CCCN(c2c(F)cc3c(=O)c(C(=O)O)cn(C4CC4)c3c2OC)C1 (stereo unspecified) [Balofloxacin]	103	93.5	101	107	101	99.2	99.3	107
Cc1ccccc1C(=O)Nc1ccc(C(=O)N2CCCC(O)c3cc(Cl)ccc32)c(C)c1 (stereo unspecified) [Tolvaptan]	97.3	104	104	110	96.7	104	106	108
CCOc1nc2cccc(C(=O)OCc3oc(=O)oc3C)c2n1Cc1ccc(-c2ccccc2-c2noc(=O)[nH]2)cc1 [Azilsartan Medoxomil]	101	99.2	116	116	93.4	103	100	114
Nc1ccn([C@@H]2O[C@H](CO)[C@@H](O)C2(F)F)c(=O)n1 [Gemcitabine]	3.81	3.59	4.33	3.65	3.56	3.5	3.75	3.7
CCC(CC)[C@H](NC(C)=O)[C@@H]1[C@H](O)[C@@H](C(=O)O)C[C@H]1NC(=N)N [Peramivir Trihydrate]	101	99.2	107	111	112	109	103	116
Cc1cc(C#N)cc(C)c1Oc1nc(Nc2ccc(C#N)cc2)nc(N)c1Br [Etravirine]	106	103	109	111	108	111	115	110
CC(=O)OCC[N+](C)(C)C [Acetylcholine chloride]	93.2	99.1	101	106	91.7	101	104	106
CN(C)CCN(Cc1ccccc1)c1ccccn1 [Tripelennamine HCl]	97.8	87.6	88	103	93	91.8	94.1	105
CNC(=O)c1cc(Oc2ccc(NC(=O)Nc3ccc(Cl)c(C(F)(F)F)c3)cc2)ccn1 [Sorafenib]	104	105	116	114	109	101	118	114
O=C(NCCN1CCOCC1)c1ccc(Cl)cc1 [Moclobemide]	113	111	102	120	108	100	119	121
O=C(O[C@H]1CN2CCC1CC2)N1CCc2ccccc2[C@@H]1c1ccccc1 [Solifenacin succinate]	110	111	115	106	104	112	105	113
CCCC(=O)Nc1ccc(OCC(O)CNC(C)C)c(C(C)=O)c1 (stereo unspecified) [Acebutolol HCl]	102	108	107	114	104	107	106	116
CCN(CC)C(=S)SSC(=S)N(CC)CC [Disulfiram]	12.3	8.25	4.82	4.57	19.2	11.5	6.89	3.79
CCCCNC(=O)NS(=O)(=O)c1ccc(C)cc1 [Tolbutamide]	99	99.7	101	113	103	102	102	110
O=S(=O)(O)Oc1ccc(C(c2ccc(OS(=O)(=O)O)cc2)c2ccccn2)cc1 [Sodium Picosulfate]	107	109	108	116	110	111	112	116
CN1CC(=O)NC1=N [Creatinine]	105	104	106	114	102	97.3	100	108
CC(=O)O[C@H]1C(=O)[C@@]2(C)[C@H]([C@H](OC(=O)c3ccccc3)[C@]3(O)C[C@H](OC(=O)[C@H](O)[C@@H](NC(=O)c4ccccc4)c4ccccc4)C(C)=C1C3(C)C)[C@]1(OC(C)=O)CO[C@@H]1C[C@@H]2O [Paclitaxel]	42.4	42.8	39.9	30.5	52.3	52.2	33.2	22.2
CNC(=O)c1cc(Oc2ccc(NC(=O)Nc3ccc(Cl)c(C(F)(F)F)c3)c(F)c2)ccn1 [Regorafenib]	107	113	109	114	110	110	114	134
CC1(C)Cc2c(-c3ccccc3)c(-c3ccc(Cl)cc3)c(CC(=O)O)n2C1 [Licofelone]	97.3	94.8	97.1	105	92.9	96.5	93.5	108

Structure (SMILES)	relative cell viability [1]	relative cell viability [2]	relative cell viability [3]	relative cell viability [4]	relative cell viability [5]	relative cell viability [6]	relative cell viability [7]	relative cell viability [8]
CCCSc1nc(N[C@@H]2C[C@H]2c2ccc(F)c(F)c2)c2nnn([C@@H]3C[C@H](OCCO)[C@@H](O)[C@H]3O)c2n1 [Ticagrelor]	109	115	108	123	108	108	113	111
C#Cc1cccc(Nc2ncnc3cc(OCCOC)c(OCCO)cc23)c1	100	106	107	109	111	104	105	121
CC(S)C(=O)NCC(=O)O (stereo unspecified) [Tiopronin]	95.4	102	104	105	99.2	98.9	101	103
CCN(Cc1ccncc1)C(=O)C(CO)c1ccccc1 (stereo unspecified) [Tropicamide]	102	99.4	101	107	99.4	102	101	104
N[C@H](Cc1ccccc1)C(=O)O [D-Phenylalanine]	103	99.4	109	111	92	101	108	116
CC1=C(/C=C/C(C)=C/C=C/C(C)=C/C=C/C=C(C)/C=C/C=C(C)/C=C/C2=C(C)CCCC2(C)C)C(C)(C)CCC1 [Beta Carotene]	96.9	95.3	99.9	104	104	92.9	104	104
CN(C)CCc1c[nH]c2ccc(C[C@H]3COC(=O)N3)cc12 [Zolmitriptan]	105	104	104	110	108	104	102	102
CC(C)(OCc1nn(Cc2ccccc2)c2ccccc12)C(=O)O [Bindarit]	99.2	99.8	100	3.69	96.7	100	95.7	3.69
Nc1nc2n[nH]nc2c(=O)[nH]1 [Azaguanine-8]	92	105	102	111	103	102	98.7	104
Nc1nc(Cl)nc2c1ncn2[C@H]1C[C@H](O)[C@@H](CO)O1 [Cladribine]	76.2	30.7	6.18	4.06	55.5	21.9	5.2	4.23
CN1CC(=O)N2[C@H](c3ccc4c(c3)OCO4)c3[nH]c4ccccc4c3C[C@@H]2C1=O [Tadalafil]	106	105	116	112	106	112	110	121
COc1cc2nc(N3CCN(C(=O)c4ccco4)CC3)nc(N)c2cc1OC [Prazosin HCl]	102	101	109	109	101	100	106	109
C[N+]1(C)CCC(=C(c2ccccc2)c2ccccc2)CC1 [Diphemanil methylsulfate]	104	100	104	104	102	104	106	100
CNS(=O)(=O)Cc1ccc2[nH]cc(CCN(C)C)c2c1 [Sumatriptan succinate]	107	109	100	110	102	100	108	104
Cc1cc(C2CCCCC2)n(O)c(=O)c1 [Ciclopirox]	95.4	92.3	80.4	5.32	87.8	69.4	20	2.16
COC(=O)CCc1ccc(OCC(O)CNC(C)C)cc1 (stereo unspecified) [Esmolol HCl]	103	104	105	80.4	104	104	108	112
CCN(CC)CCOC(=O)C1(C2CCCCC2)CCCCC1 [Dicyclomine HCl]	94.1	95.7	97.1	100	92.4	101	97.2	105
CN(C)CCN(Cc1cccs1)c1ccccn1 [Methapyrilene HCl]	104	104	104	84.1	109	107	111	111
CC(C)NCC(O)c1ccc(NS(C)(=O)=O)cc1 (stereo unspecified) [Sotalol]	100	98.9	93	99.8	96.9	94.1	98.4	104
COc1ccccc1OCC(O)COC(N)=O (stereo unspecified) [Methocarbamol]	104	107	108	119	101	112	106	114
CC(C)(Oc1ccc(CCNC(=O)c2ccc(Cl)cc2)cc1)C(=O)O [Bezafibrate]	102	98.2	105	107	105	101	99.8	103

Structure (SMILES)	relative cell viability [1]	relative cell viability [2]	relative cell viability [3]	relative cell viability [4]	relative cell viability [5]	relative cell viability [6]	relative cell viability [7]	relative cell viability [8]
C[N+](C)(C)CCCCCC[N+](C)(C)C [Hexamethonium bromide]	101	99.3	105	113	94.2	96.6	100	103
COc1cc(C(=O)NC2CCCNC2)cc(OC)c1OC (stereo unspecified) [Troxipide]	103	109	106	110	109	110	116	113
O=C(O)Cc1ccccc1Nc1c(Cl)cccc1Cl [Diclofenac Diethylamine]	103	107	105	113	110	115	120	113
CC(C[N+](C)(C)C)OC(N)=O (stereo unspecified) [Bethanechol chloride]	96.1	99.6	107	86.9	104	104	98.4	111
CN(C)CC/C=C1/c2ccccc2Sc2ccc(Cl)cc21 [Chlorprothixene]	105	112	102	115	108	107	118	118
Clc1ccc2nsnc2c1NC1=NCCN1 [Tizanidine HCl]	99.5	106	106	108	105	106	98.5	111
COc1ccc([C@H]2CNC(=O)C2)cc1OC1CCCC1 [S-(+)-Rolipram]	103	92.3	89.4	90.4	95.6	101	98.7	103
CC(C)C[C@H](NC(=O)[C@H](CCc1ccccc1)NC(=O)CN1CCOCC1)C(=O)N[C@@H](Cc1ccccc1)C(=O)N[C@@H](CC(C)C)C(=O)[C@@]1(C)CO1 [Carfilzomib]	3.62	3.8	4.12	3.78	3.3	4.04	3.72	3.71
CC(Oc1c(Cl)cccc1Cl)C1=NCCN1 (stereo unspecified) [Lofexidine  HCl]	99.4	101	99.6	118	98.3	103	89.6	108
NCCS [Cysteamine HCl]	101	108	109	106	102	102	106	111
NS(=O)(=O)c1cc2c(cc1Cl)N=CNS2(=O)=O [Chlorothiazide]	117	112	113	111	109	104	103	110
O=C(c1cc(Cc2n[nH]c(=O)c3ccccc23)ccc1F)N1CCN(C(=O)C2CC2)CC1 [Olaparib]	86.7	84.4	76.2	61.1	79	86.6	70.1	60
C=C1CC[C@H](O)C/C1=C/C=C1\CCC[C@]2(C)[C@@H]([C@H](C)CCCC(C)(C)O)CC[C@@H]12 [Calcifediol]	112	106	106	109	103	104	114	117
N[C@@H](Cc1cc(I)c(Oc2cc(I)c(O)c(I)c2)c(I)c1)C(=O)O [L-Thyroxine]	98.5	101	99.6	110	108	101	99.3	109
O=C(CCCN1CCC(O)(c2ccc(Cl)cc2)CC1)c1ccc(F)cc1 [Haloperidol]	101	99.4	102	101	92.8	98	100	98.5
CCCC(CCC)C(=O)O[C@H]1C[C@H]2CC[C@@H](C1)[N+]2(C)C [Anisotropine Methylbromide]	104	101	93.2	97.8	96.3	93.7	84.7	109
CCCC(=O)O[C@]1(C(=O)COC(C)=O)CC[C@H]2[C@@H]3C[C@H](F)C4=CC(=O)C=C[C@]4(C)[C@@]3(F)[C@@H](O)C[C@@]21C [Difluprednate]	83.3	93.3	92.2	102	90.8	89	94.4	102
Nc1nc(N)nc(-c2cc(Cl)ccc2Cl)n1 [Irsogladine]	101	104	107	109	98.2	104	108	107
CCOC(=O)c1ccc(OC(=O)CCCCCNC(=N)N)cc1 [Gabexate mesylate]	107	105	112	108	101	98.9	109	110
CN(C)CCCN1c2ccccc2CCc2ccccc21 [Imipramine HCl]	98.5	98.9	96.2	110	100	101	101	111
